The panel holds about 83,000 compounds, 20% with a hit somewhere; the sample as a whole holds those more often.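 48-hour exposure, single concentration, 96-well plates; percent growth endpoint where 0 means no net growth. Active: below 10.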 Values without a mark were called inactive. The source made the active and inactive calls.
Legend:
Assay in all cases: NCI-60 one-dose screen, 48 h (100 = growth as untreated, 0 = no growth, -100 = all killed)
Conditions in all cases: 10 µM unless noted
NCI-H23 lung = system: NCI-H23 lung
NCI-H226 lung = system: NCI-H226 lung
NCI-H322M lung = system: NCI-H322M lung
HOP-62 NSCLC = system: HOP-62 NSCLC
NCI-H460 lung = system: NCI-H460 lung
HOP-92 NSCLC = system: HOP-92 NSCLC
NCI-H522 lung = system: NCI-H522 lung
A549/ATCC NSCLC = system: A549/ATCC NSCLC
786-0 renal = system: 786-0 renal
COLO 205 colon = system: COLO 205 colon

| SMILES | growth (NCI-H23 lung) | growth (NCI-H226 lung) | growth (NCI-H322M lung) | growth (HOP-62 NSCLC) | growth (NCI-H460 lung) | growth (HOP-92 NSCLC) | growth (NCI-H522 lung) | growth (A549/ATCC NSCLC) | growth (786-0 renal) | growth (COLO 205 colon) |
| --- | --- | --- | --- | --- | --- | --- | --- | --- | --- | --- |
| C=CC[n+]1c(/C=C2\Sc3ccccc3N2C)sc(-c2ccccc2)c1-c1ccccc1 | 0.426% (active) | 10.3% | 24.2% | 17.8% | 8.83% (active) | -12.5% (active) | -7.57% (active) | 14.2% | 16.8% | -30.2% (active) |
| Cc1cc(C2(c3ccc(O)c(C)c3)OS(=O)(=O)c3ccccc32)ccc1O | 101% | 97.9% | 103% | 107% | 103% | 78.6% | 115% | 101% | 112% | 96.3% |
| CC/C=C\C[C@H]1C/C=C2/C(=O)C=C[C@@H]2C/C=C\CCCC(=O)O1 | -12.5% (active) | -54.8% (active) | 16.7% | 44.2% | -33.7% (active) | -36.6% (active) | -45.1% (active) | -25.2% (active) | -79.9% (active) | -13.1% (active) |
| Cc1cc(Nc2cc(N3CCN(C)CC3)nc(/C=C/c3ccccc3)n2)n[nH]1 | 22.3% | 17.7% | 29.5% | -19.7% (active) | 5.31% (active) | -60.5% (active) | -12.4% (active) | -25% (active) | -94.3% (active) | -63.2% (active) |
| COC(=O)[C@]12CC[C@@H](C)[C@H](C)[C@@H]1C1=CC[C@@H]3[C@@]4(C)C(c5cnco5)=C[C@@](C)(CO)C4=CC[C@@]3(C)[C@]1(C)CC2 | 47.8% | 60% | 86.5% | 93.7% | 8.07% (active) | 41.8% | 33.9% | 47.1% | 70.5% | 27.2% |
| COC(=O)[C@H](C)NC(=O)[C@@H](OC)[C@@H]1Cc2cc3cc(OC4CC(OC5CC(O)C(O)C(C)O5)C(O)C(C)O4)c(C)c(O)c3c(O)c2C(=O)[C@H]1OC1CC(OC2CC(OC3CC(C)(O)C(O)C(C)O3)C(O)C(C)O2)C(O)C(C)O1 (stereo not given in full) | -31.1% (active) | -21.5% (active) | 11.4% | 13% | 7.28% (active) | 3.12% (active) | -26% (active) | 7.05% (active) | -4.86% (active) | -20.5% (active) |
| COc1cc(OC)c(C(=O)/C=C/c2cc3c(cc2OCc2ccccc2)OC(C)(C)CC3)cc1CC=C(C)C | 48.2% | 43.2% | 79.6% | 85.2% | 78.6% | -21.7% (active) | 65.2% | 32.9% | 79.9% | 84.7% |
| CCN1/C(=C/C=C/c2n(-c3ccccc3)c3ccc(-c4nc5ccccc5s4)cc3[n+]2CC)N(c2ccccc2)c2ccc(-c3nc4ccccc4s3)cc21 | -0.899% (active) | 0.213% (active) | 14.5% | -7.25% (active) | -1.59% (active) | 1.91% (active) | -0.409% (active) | 3.13% (active) | 3.99% (active) | -5.05% (active) |
| Cc1cc(N2CCOCC2)nc(N(CCNc2ccnc3cc(Cl)ccc23)Cc2cccs2)n1 | 35.4% | 54.6% | 26.9% | 19.8% | 7.16% (active) | 15.6% | -21.5% (active) | 28.7% | -35.2% (active) | -69.2% (active) |
| Cc1ccccc1Nc1nc2nonc2nc1Nc1cccc(C)c1C | 17.9% | 48.6% | 80.7% | 72.1% | 41.1% | 22.5% | 3.35% (active) | 27.4% | 65.9% | 59.2% |
| CNC(=O)c1cnc(C)nc1-c1cc(C(C)(C)C)c(O)c(C(C)(C)C)c1 | 103% | 98.2% | 104% | 99.9% | 108% | 74% | 83.2% | 95.9% | 88.9% | 105% |
| COc1ccc(Cl)c(Nc2nc3ccccc3nc2NS(=O)(=O)c2cccc(NC(=O)C(C)(C)N)c2)c1 | 64.5% | 71.4% | 35.1% | 39.4% | 38% | -1.2% (active) | 49% | 32.4% | 16.7% | 21.8% |
| N#CC(C#N)=NO | 92.7% | 94.6% | 92.1% | 85.8% | 108% | 94% | 75% | 73.4% | 99.5% | 113% |
| Cc1cc(-c2cc(OC(=O)c3ccccc3)ccc2Cl)cc2nnc(Nc3ccc(OCCN4CCCC4)cc3)nc12 | 78.9% | 78.6% | 102% | 50.2% | 81.6% | 40.8% | 49.2% | 69.4% | 98.9% | 62.8% |
| Cc1nc(Nc2n[nH]c3c2CN(C(=O)N[C@H](CN(C)C)c2ccccc2)C3(C)C)c2sccc2n1 | -22.8% (active) | -25.2% (active) | -19.1% (active) | -46.5% (active) | -42.8% (active) | -62.4% (active) | -45% (active) | 0.0643% (active) | -15% (active) | -88.6% (active) |
| O=C(Nc1ccc(-c2ccnc(Nc3ccc(N4CCOCC4)cc3)n2)cc1)[C@@H]1CCCN1 | 65.6% | 48.6% | 67.6% | 33.6% | 50.7% | 50.2% | 48.3% | 45% | 40.3% | 44.6% |
| Cc1ccc(NC(=O)c2ccc(CN3CCN(C)CC3)cc2)cc1Nc1nc(-c2cccnc2)cs1 | 68% | 38.6% | 90.2% | 60.2% | 40.3% | 93.1% | 17.7% | 39.4% | 14.5% | 16.1% |
| CO/C=C/C(=O)c1cc2cnc3c(=N)cc(NC(=O)C(C)C)c([nH]1)c23 | -11.9% (active) | -40.3% (active) | -13.2% (active) | -18.7% (active) | 5.42% (active) | -16% (active) | 23.8% | 19.3% | -44.6% (active) | -33.8% (active) |
| O=C1CC(c2cccc(F)c2)c2c(n[nH]c2-c2ccc(Cl)cc2)N1 (stereo not given) | 80.4% | 80.7% | 81.9% | 65.7% | 106% | 83.6% | 61.5% | 61.4% | 89.7% | 104% |
| COc1ccc(-n2c(=O)c3ccccc3n(Cc3ccc(C(=O)NO)cc3)c2=O)cc1 | -50.1% (active) | 31.8% | 38.4% | 25.8% | 36.4% | 48.2% | -41.8% (active) | 38.6% | 56.5% | -50.1% (active) |
| CC(C)C1CCC(C)C(C2(C#N)C(N)=NC(N)=C2C#N)C1=O (stereo not given) | 92.3% | 100% | 98.8% | 104% | 105% | 88.9% | 89.4% | 105% | 106% | 100% |
| Nc1cc2c(cc1Br)-c1c(C(=O)O)cccc1C2O (stereo not given) | 87.2% | 100% | 107% | 95.9% | 99.4% | 125% | 96.5% | 91.7% | 98.8% | 96.3% |
| CCc1nc(C(N)=O)c(Nc2ccc(N3CCC(N4CCN(C)CC4)CC3)c(OC)c2)nc1NC1CCOCC1 | 32.5% | 38.2% | 43.3% | 16.9% | 17.2% | -25.2% (active) | 1.52% (active) | 12.4% | 10.2% | -46.5% (active) |
| CC(C)c1cc(CNc2nc(Nc3cc(C4CC4)[nH]n3)cc(N3CCN(C)CC3)n2)on1 | -25% (active) | -3.34% (active) | -20.1% (active) | -23.5% (active) | -47.6% (active) | -10.9% (active) | -34.7% (active) | 3.1% (active) | 10.3% | -69.6% (active) |
| CC(=O)c1c(C)c2cnc(Nc3ccc(N4CCNCC4)cn3)nc2n(C2CCCC2)c1=O | 50.9% | 52.7% | 31.9% | 42% | 14.1% | 66% | -76.7% (active) | 22.6% | 24.9% | 18.5% |
| O=C(Nc1cccc(Cl)c1)Nc1ncc(CCNc2ncnc3ccsc23)s1 | 30.6% | 10.8% | 55.5% | 11.8% | 20.1% | 40.9% | 13% | 14.9% | 42.1% | -4.76% (active) |
| O=C1NC(=O)/C(=C/c2ccc3nccc(-c4ccncc4)c3c2)S1 | -17.4% (active) | -54.5% (active) | -50.8% (active) | -36.1% (active) | -2.65% (active) | -41.1% (active) | -95.6% (active) | -51.8% (active) | -41.6% (active) | -56.6% (active) |

Source: PubChem BioAssay (NCI)
